# Experimental data reported in ChEMBL document CHEMBL4513216, “Probing the Open Global Health Chemical Diversity Library for Multistage-Active Starting Points for Next-Generation Antimalarials” (ACS Infect Dis, 2020).
# Out of some 68,000 compounds screened, about 2,700 (4%) showed an effect of 50% or more. What follows is part of a selection rich in strong results, with near analogues and random picks from the rest.
# Tested on: Plasmodium berghei
# Assay: Screen against P. berghei liver stage (PbLuc), transformed with Luciferase, at 2uM
# Assay type: functional, HepG2
# Conditions: tested at 2 uM
row,SMILES,INHIBITION [%]
1,CC(=O)N1CCN(C(=O)c2cnn(-c3ccccc3Cl)c2)CC1,-90.79
2,Cc1nnsc1CN1C[C@@H]2CC[C@H]1CN(Cc1ccccn1)C2,-17.17
3,Cc1cc(CNC(=O)CC2CN(C(=O)OC(C)(C)C)C2)ccc1F,21.97
4,CCc1cc(NCCCC2CCOC2)n2nccc2n1 (stereo not drawn),-3.6
5,CC1N(C)C(=O)COC12CCN(Cc1nccs1)CC2 (stereo not drawn),-52.93
6,COc1ncccc1CNC(=O)NCc1ccco1,-2.87
7,CCS(=O)(=O)CCN1CCN(C2CCC(C(C)C)CC2)CC1 (stereo not drawn),20.83
8,CC(C)c1nnc(N2C[C@H]3CC[C@@H](C2)N(Cc2ccccc2)C3)s1,-23.49
9,COCCC(=O)N1CCC(C(=O)c2cc(C)cnc2N)CC1,41.56
10,CC(C)c1nccn1Cc1cc(C(=O)NCC(F)(F)F)n[nH]1,-7.52
11,COC(=O)c1sccc1S(=O)(=O)N1CCC(Oc2cccnn2)CC1,23.42
12,Cc1nn(C)c(Cl)c1C1CCCN1C(=O)c1ccc(O)nc1 (stereo not drawn),-36.73
13,CC(NCc1cnn(C)c1)c1ccc(OCc2nccn2C)cc1 (stereo not drawn),37.18
14,Cc1csc(NC(=O)CN2CCc3c(nc(C4CC4)n3C)C2)n1,-1.02
15,COCC(=O)N1CCN(C(=O)Cc2cccs2)[C@H]2CS(=O)(=O)C[C@H]21,54.47
16,Cc1nn(CC(=O)Nc2cccc(F)c2)c(N)c1C#N,-33.61
17,Cc1nn(C)c(Cl)c1C1CCCN1CC(=O)N1CCCCC1 (stereo not drawn),-0.9
18,Cc1cccc(C2(CNC(C)c3nnc(C)o3)CCCC2)c1 (stereo not drawn),38.96
19,C[C@H](c1ccc(Cl)cc1)n1c(C2CC2)n[nH]c1=O,62.51
20,CCc1c(C(=O)O)nnn1-c1cc(C)cc(C)c1,-50.41
21,Cc1ccc(C(=O)N2C[C@H]3CNC[C@H]3C2)cn1,-53.62
22,CCSCc1ccnc(NC(=O)C2CCOC2)c1 (stereo not drawn),51.27
23,O=C(O)c1ccccc1CN1CCCC(Cc2ccn[nH]2)C1 (stereo not drawn),28.66
24,Cc1cc(C)n(CC2CCCN2Cc2ncc(C(C)(C)C)o2)n1 (stereo not drawn),-11.91
25,Cc1cc(C2CCNCC2)nc(-c2ccsc2)n1,24.98
26,Cc1nc(C)n(CC2CCCN(Cc3noc(C)n3)C2)n1 (stereo not drawn),17.31

row,SMILES,INHIBITION [%]
1,CCc1cc(C)c(C(=O)N2CCCC2CC(=O)c2cnn(C)c2)o1 (stereo not drawn),9.3
2,Cc1ccc(OCCCNC(=O)NC(C)c2nncn2C)cc1 (stereo not drawn),-10.5
3,CCN1CCc2[nH]cnc2C12CCN(c1ccc(Cl)c(C(=O)O)n1)CC2,-3.87
4,CNC(=O)[C@H]1C[C@@H]2CN(S(=O)(=O)c3cccc(C)c3)C[C@@H]2N1C,27.95
5,O=C(Cc1ccccn1)N1CCCC(c2nccn2CC2CCC2)C1 (stereo not drawn),54.47
6,CN1CCCN(C(=O)c2ccnn2-c2ccc3ccccn23)CC1,-25.2
7,CN1CCOC[C@H]1c1nc(-c2cccnc2)c[nH]1,5.77
8,O=C(NCc1ccoc1)Nc1cc(C(F)(F)F)c[nH]c1=O,-7.02
9,c1cncc(COCC2CN(Cc3ccco3)Cc3ccnn3C2)c1 (stereo not drawn),1.22
10,Cc1nc(CC(=O)N2CCCCC2Cn2cccn2)cs1 (stereo not drawn),60.64
11,CC(C)c1nc(CNc2ccc(CCO)cc2)cs1,2.76
12,CCn1cnnc1CNC(=O)c1cc(Cl)ccc1F,54.99
13,COc1cccc(CN(C)Cc2cccc(C#N)c2)c1OC,3.3
14,CC1CN(Cc2cnn(C)c2)CCN1c1ccc2nncn2n1 (stereo not drawn),62.13
15,N#CCCNC(=O)CSc1cc(F)ccc1F,51.83
16,Clc1ccc(C2(CNC3=NCCN3)CCCCC2)cc1,35.46
17,COCCn1cncc1-c1nc2c([nH]1)CC(C)(C)CNC2=O,8.54
18,CCCN1CCC[C@]2(CCC(=O)N2Cc2ccncc2)[C@H]1CC,32.59
19,c1ccc(C2CCCN(Cc3cc4n(n3)CCNC4)CC2)cc1 (stereo not drawn),9.57
20,Cc1cccc2cc(C(=O)N3CCC(F)(F)CC3)n(C)c12,28.1
21,CCN(C)Cc1cccc(CNC(=O)CSCc2ccccn2)c1,72.94
22,Cc1cc(C)c(CNC(=O)NCC2Cc3ccccc32)c(=O)[nH]1 (stereo not drawn),45.16
23,CCc1ccc(S(=O)(=O)N2CCCn3ncnc32)s1,13.38
24,CCS(=O)(=O)c1ncc(CN(C)Cc2ccccc2OC)n1CCOC,60.74
25,COc1ccc(C(=O)N2CCCC(n3nc(C)nc3C)C2)c(OC)c1 (stereo not drawn),-42.39
26,O=C(c1ccccc1F)N1CCOC(c2nc(-c3ncccn3)no2)C1 (stereo not drawn),-14.56

row,SMILES,INHIBITION [%]
1,O=C(Cc1ccc(CO)cc1)N1CCN(c2ccccc2Cl)C(=O)C1,47.76
2,CCn1nc(C)c2nc(C(C)C)nc(NCc3ccccn3)c21,-11.34
3,O=C(NCc1ccccn1)NCC(O)c1ccccc1C(F)(F)F (stereo not drawn),-19.62
4,CC(C)(C)N1CC(C(=O)NCc2noc(Cc3ccccc3)n2)CC1=O (stereo not drawn),50.63
5,COCCN1CC[C@]2(CN(Cc3cccnc3)C[C@H]2C)C1=O,49.07
6,Cc1cc(C)n(C2CCCN(C(=O)CCCNc3ncccn3)C2)n1 (stereo not drawn),26.71
7,COc1ccc(C(CC(=O)O)NC(=O)c2cc(C)on2)cc1 (stereo not drawn),73.09
8,CC(C)NC(=O)c1nnn(-c2cccc(C(F)(F)F)c2)c1C1CC1,-66.52
9,c1ccc2sc(CN3CCOC(Cn4cccn4)C3)nc2c1 (stereo not drawn),-88.54
10,O=S(=O)(Cc1ccccc1)c1nnc(N2CCOCC2)s1,52.08
11,OC(COCc1cccs1)CSc1nnc2ccccn12 (stereo not drawn),45.82
12,COc1c(C2CCCN2C(=O)c2sc(C)nc2C)c(C)nn1C (stereo not drawn),-37.68
13,O=C([C@H]1CC[C@@H]2[C@@H](CCN2Cc2nccs2)O1)N1CCCCO1,23.93
14,CCOC(=O)N1CCc2ccccc2C12CCNCC2,4.38
15,CCn1ccnc1CN1CCCN(C(=O)c2cc(C)nn2CC)CC1,11.09
16,CC(COCC(F)(F)F)NC(=O)c1ccc(-c2ccco2)[nH]c1=O (stereo not drawn),69.67
17,Cc1c(C(C)NC2CCCC2)cnn1-c1ccc(F)cc1F (stereo not drawn),12.43
18,O=C1N(Cc2ccccc2F)CCCC12CCN(C1CCSCC1)C2 (stereo not drawn),11.26
19,CCCSCC(=O)NCc1cccc(CN(C)CC)c1,15.56
20,Cc1ccc(-c2nnc(CN3CCOC(Cn4cncn4)C3)o2)cc1 (stereo not drawn),51.46
21,CC[C@H]1N(CC2CCC2)CCC[C@]12CCC(=O)N2Cc1ccncc1,65.54
22,Cc1sc(-c2ccco2)nc1C(=O)N(CC(N)=O)C1CCCC1,61.82
23,Cc1ccc(CNC(=O)c2ccc(S(=O)(=O)N3C[C@H]4C[C@@H]3CN4)cc2)o1,44.86
24,CCCC1CCCN(Cc2csc(-c3ncccn3)n2)CC1 (stereo not drawn),33.5
25,CCc1noc(CS(=O)(=O)Cc2ccccc2C)n1,30.59
26,CCc1ccsc1C(=O)N1CCN(CC(C)O)CC1 (stereo not drawn),-10.66

row,SMILES,INHIBITION [%]
1,Cc1nnc(NC(=O)CN2CCCC2c2noc(C3CC3)n2)s1 (stereo not drawn),-32.11
2,Cc1nc(C)c(CN2CCOC[C@H](Oc3ccc(S(C)(=O)=O)cc3)C2)s1,-40.15
3,NCC1CCCCN1C(=O)Cc1cccc(Cl)c1 (stereo not drawn),-22.89
4,CC(COc1ccc(F)cc1F)NC(=O)NCCN1CCOCC1 (stereo not drawn),-30.55
5,c1cnn(C2CN(Cc3nc(-c4ccsc4)no3)C2)c1,-5.2
6,O=C1N(c2ccsc2)CCC12CCCN(CC1CC1)C2 (stereo not drawn),7.77
7,CCC(C)[C@H](N)c1nnc(SCC(=O)Nc2ccc(Br)cc2)o1 (stereo partly drawn),-7.19
8,Cn1cc(C(=O)NC[C@@H]2OC[C@H]3CN(Cc4ccco4)CC[C@H]32)cn1,-33.95
9,Cc1cc(C)n(Cc2cc(C(=O)N3CCCC3c3ccccn3)n[nH]2)n1 (stereo not drawn),-15.08
10,CSc1ccc(NC(=O)COCc2ccccc2)nc1,12.43
11,Cc1oc(-c2ccsc2)nc1CC(=O)NCC(=O)Nc1cn[nH]c1,11.01
12,CC(O)C1CCN(C(=O)Nc2nc(-c3ccccc3)ns2)CC1 (stereo not drawn),-65.84
13,Cc1noc(C)c1CN1C[C@@H](C(=O)O)[C@H](c2ccccc2)C1,-0.59
14,O=C(N[C@@H]1CN(Cc2cccs2)[C@@H]2CCCO[C@@H]21)C1CC1,8.91
15,CC(C)c1noc(C[S+]([O-])CC(=O)Nc2cc(F)ccc2F)n1 (stereo not drawn),12.35
16,CC(C)(C)OC(=O)NCC1CCCCN1Cc1ccncc1 (stereo not drawn),54.29
17,CC(C1CC1)N(C(=O)NCCCn1nc2ccccn2c1=O)C1CC1 (stereo not drawn),1.07
18,O=C(O)c1ccc(CC2CCN(Cc3ccc(-c4cc[nH]n4)o3)C2)cc1 (stereo not drawn),16.93
19,c1cc(-c2c[nH]c([C@@H]3COCCN3C3CCOCC3)n2)ccn1,30.63
20,CCc1n[nH]c(C2CN(C(=O)c3nc(C)ncc3Cl)CCO2)n1 (stereo not drawn),63.95
21,Cc1noc2nc(C3CCCN(Cc4cccnc4)C3)cc(C(F)F)c12 (stereo not drawn),39.06
22,O[C@H]1CCN(CC2CC2)[C@H]1Cc1ccncc1,55.7
23,CN(Cc1ccco1)C[C@H]1OC[C@@H]2CCN(Cc3cccs3)C[C@@H]21,-2.83
24,O=C(N1CCCC1)N1CCN(c2ccc(Cl)nn2)C(=O)C1,11.51
25,O=C(Cc1cccs1)N1C[C@H]2CC[C@@H](C1)N(Cc1ccccn1)C2=O,14.63
